In the supplement of paper PMC8285479:
Counter-ions that a name gives are not always drawn. ± gives the standard deviation of the averaged measurements. Over roughly 1,900 compounds, “normalised cell viability (NPI; 0 = phenylarsine oxide control, 1 = DMSO control)” has its median near 1; the lowest 2% begin near 0.039. The entries come from a sample that favours the lowest values as a whole.

Tested on: NCI-H1944
Test: normalised cell viability (NPI; 0 = phenylarsine oxide control, 1 = DMSO control) (fraction of DMSO control); NCI-H1944 is a non-small cell lung cancer line; higher = more viable cells (less compound toxicity)
Conditions: 6 days
[1] = glucocorticoid arm: hydrocortisone 2.75 uM co-treatment, compound 1 µM
[2] = glucocorticoid arm: hydrocortisone 2.75 uM co-treatment, compound 5 µM
[3] = glucocorticoid arm: hydrocortisone 2.75 uM pre-treated 2 days and continued, compound 1 µM
[4] = glucocorticoid arm: hydrocortisone 2.75 uM pre-treated 2 days and continued, compound 5 µM
[5] = glucocorticoid arm: vehicle, compound 1 µM
[6] = glucocorticoid arm: vehicle, compound 5 µM
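Also: CTB read-out in 384-well plates, triplicate wells, NPI normalised per plate against 1 µM phenylarsine oxide (0) and 0.1% DMSO (1) controls.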

SMILES | normalised cell viability [1] | normalised cell viability [2] | normalised cell viability [3] | normalised cell viability [4] | normalised cell viability [5] | normalised cell viability [6]
NC(=O)c1cc[n+](CC2=C(C(=O)O)N3C(=O)[C@@H](NC(=O)C(c4ccccc4)S(=O)(=O)[O-])[C@H]3SC2)cc1 (stereo not given in full) [Cefsulodin sodium salt hydrate] | 1.01 | 1.013 ± 0.0058 | 1.02 | 1.01 ± 0.014 | 0.997 ± 0.013 | 0.9997 ± 0.0096
CCc1cnn2c(NCc3ccc[n+]([O-])c3)cc(N3CCCC[C@H]3CCO)nc12 | 0.0547 ± 0.0038 | 0.0409 ± 0.0039 | 0.144 ± 0.004 | 0.153 ± 0.0068 | 0.0139 ± 0.0022 | 0.00878 ± 0.0013
Oc1cc2c(cc1O)C(c1ccccc1)CNCC2 (racemic) | 0.987 ± 0.014 | 0.982 ± 0.013 | 0.982 ± 0.023 | 0.972 ± 0.011 | 0.992 ± 0.0044 | 0.9913 ± 0.0021
OC(CN1CCC(Cc2ccc(F)cc2)CC1)c1ccc(Cl)cc1 (stereo not given) [Eliprodil] | 0.9487 ± 0.0064 | 0.9277 ± 0.0051 | 0.9827 ± 0.0091 | 0.971 ± 0.0076 | 0.9973 ± 0.0046 | 0.9967 ± 0.0058
Nc1ccccc1NC(=O)c1ccc(CNC(=O)OCc2cccnc2)cc1 [Entinostat] | 0.925 ± 0.019 | 0.0313 ± 0.0074 | 0.962 ± 0.013 | 0.0766 ± 0.011 | 0.348 ± 0.03 | 0.00136 ± 0.00059
CC(=O)Nc1ccc(C(=O)Nc2ccccc2N)cc1 | 1.02 ± 0.011 | 1.063 ± 0.0058 | 1.033 ± 0.0058 | 1.06 ± 0.011 | 0.9833 ± 0.0057 | 0.906 ± 0.052
Nc1ccccc1NC(=O)c1ccc(CNC(=O)OCc2cccnc2)cc1 [Entinostat (MS-275)] | 1.05 ± 0.015 | 0.184 ± 0.004 | 1.023 ± 0.0058 | 0.302 ± 0.018 | 0.866 ± 0.026 | 0.02 ± 0.0035
Cc1ccc(NC(=O)c2ccc(CN3CCN(C)CC3)cc2)cc1Nc1nccc(-c2cccnc2)n1 | 1.043 ± 0.0058 | 1.1 ± 0.032 | 1.04 ± 0.011 | 1.05 ± 0.01 | 0.9957 ± 0.004 | 1 ± 0.014
COc1ccc(C(=O)NCc2cccnc2)cc1C(=O)NCc1cccnc1 [Picotamide] | 0.989 ± 0.017 | 0.992 ± 0.004 | 0.867 ± 0.26 | 1 ± 0.016 | 1.007 ± 0.0058 | 1.003 ± 0.0064
Nc1ccccc1NC(=O)c1ccc(CNc2nccc(-c3cccnc3)n2)cc1 [Mocetinostat (MGCD0103)] | 1.033 ± 0.0058 | 0.00494 ± 0.0024 | 1.02 ± 0.02 | 0.0153 ± 0.0051 | 0.585 ± 0.02 | 0.00194 ± 0.00024
Cc1cc(NC(=O)c2cccc(NC(=O)/C=C/CN(C)C)c2)ccc1Nc1nccc(-c2cccnc2)n1 | 0.989 ± 0.016 | 0.943 ± 0.017 | 1.007 ± 0.0058 | 0.917 ± 0.026 | 0.959 ± 0.011 | 0.702 ± 0.033
Cc1ccc(NC(=O)c2ccc(CN3CCN(C)CC3)cc2)cc1Nc1nccc(-c2cccnc2)n1 [Imatinib (Gleevec)] | 1.05 ± 0.017 | 1.14 ± 0.015 | 1.037 ± 0.0058 | 1.1 ± 0.01 | 1.01 ± 0.015 | 1.033 ± 0.0058
Cc1ccc(NC(=O)c2ccc(CN3CCN(C)CC3)cc2)cc1Nc1nccc(-c2cccnc2)n1 [Imatinib Mesylate] | 1.05 ± 0.015 | 1.14 ± 0.021 | 1.05 ± 0.015 | 1.1 ± 0.032 | 1.01 ± 0.01 | 1.03 ± 0.011
CC(=O)Nc1ccc(C(=O)Nc2ccccc2N)cc1 [CI994 (Tacedinaline)] | 0.9813 ± 0.0093 | 1.03 ± 0.029 | 0.999 ± 0.012 | 1.02 ± 0.02 | 0.9707 ± 0.0072 | 0.9157 ± 0.008
COc1cc2c(cc1OC)[C@@H](c1ccccc1)CN(C)CC2 | 0.9913 ± 0.006 | 1.023 ± 0.0058 | 1.02 ± 0.011 | 1.01 ± 0.019 | 0.9883 ± 0.0015 | 0.9863 ± 0.0055
Nc1nc(N)c(N=O)c(OCC2CCCCC2)n1 | 1.02 ± 0.011 | 1.05 ± 0.017 | 1.037 ± 0.0058 | 1.023 ± 0.0058 | 1 | 0.978 ± 0.019
Clc1ccc(C2(c3ccc(-c4cn[nH]c4)cc3)CCNCC2)cc1 | 0.968 ± 0.012 | 0.9977 ± 0.0021 | 0.975 ± 0.011 | 1.006 ± 0.0075 | 0.9947 ± 0.0051 | 0.939 ± 0.015
CC(C)NCC(O)c1ccc(O)c(O)c1 (racemic) [(±)-Isoproterenol hydrochloride] | 1.01 ± 0.011 | 1.03 ± 0.042 | 1.01 | 1.04 ± 0.064 | 0.99967 ± 0.00058 | 1.02 ± 0.021
N[C@@H](CCCC(=O)O)C(=O)O [L-2-aminoadipic acid] | 0.9947 ± 0.0055 | 0.991 ± 0.015 | 0.997 ± 0.013 | 0.97 ± 0.018 | 0.979 ± 0.014 | 0.9823 ± 0.0067
NC(=O)Nc1cc(-c2cccc(F)c2)sc1C(=O)N[C@H]1CCCNC1 | 0.65 ± 0.013 | 0.45 ± 0.024 | 0.93 ± 0.021 | 0.7733 ± 0.0071 | 0.338 ± 0.012 | 0.158 ± 0.015
O=C(NC1CCNCC1)c1n[nH]cc1NC(=O)c1c(Cl)cccc1Cl | 0.225 ± 0.03 | 0.0298 ± 0.0013 | 0.349 ± 0.039 | 0.149 ± 0.015 | 0.0396 ± 0.029 | 0.0072 ± 0.00086
CN1CCN(C(=O)c2cc3cc(Cl)ccc3[nH]2)CC1 | 1.027 ± 0.0058 | 1.023 ± 0.0058 | 1.013 ± 0.0058 | 1.03 ± 0.021 | 1.007 ± 0.0058 | 1.01 ± 0.01
Cc1[nH]c(/C=C2\C(=O)Nc3ccc(S(=O)(=O)N(C)c4cccc(Cl)c4)cc32)c(C)c1C(=O)N1CCN(C)CC1 | 0.9913 ± 0.0072 | 0.986 ± 0.012 | 1.003 ± 0.0058 | 0.989 ± 0.014 | 0.969 ± 0.01 | 0.849 ± 0.036
CN1CCCN(C(=O)c2cccc(-c3ccc(/C=C4/C(=O)Nc5ccc(Cl)cc54)o3)c2)CC1 | 0.717 ± 0.032 | 0.214 ± 0.24 | 0.937 ± 0.021 | 0.887 ± 0.059 | 0.282 ± 0.017 | 0.00113 ± 0.00047
NC1(Cc2ccc(Cl)cc2)CCN(c2ncnc3[nH]ccc23)CC1 | 0.901 ± 0.034 | 0.602 ± 0.08 | 0.934 ± 0.014 | 0.68 ± 0.045 | 0.9813 ± 0.0087 | 0.827 ± 0.068
